SMILES strings stand for the structures. The source made the active and inactive calls. How the calls were made is not given here.

The nature of experiment [1]: Immunotoxin (HA22) sensitization/mitigation study. Vehicle arm (PBS) (AID 1159510).
A short description of experiment [2]: Immunotoxin (SS1P) sensitization/mitigation study. Vehicle arm (DMEM) (AID 1159513).
Potency means the concentration at half of the fitted maximal effect.

Take `CCCCc1nc2cc(C=CC(=O)NO)ccc2n1CCN(CC)CC`: the values for the Potency in experiment [1] and in experiment [2] were 118 nM (active) and 264 nM (active), respectively.

For `Cn1cc(-c2[nH]c3cc(NC(=O)[C@H](N)C4CCCCC4)cc4c3c2C=NNC4=O)cn1`, the Potency is 590 nM (active) in experiment [1] and 1870 nM (active) in experiment [2].

On to `CC(=O)Nc1ccc([C@H](C)C(=O)Nc2ncc(C(C)C)s2)cc1`, for which the Potency in experiment [1] was 296 nM (active); in experiment [2], 662 nM (active).

`O=C(O)c1ccc2cc(-c3ccc(O)c(C45CC6CC(CC(C6)C4)C5)c3)ccc2c1`: the Potency in experiment [1] is 93.5 nM (active); in experiment [2], 18700 nM (active).

Take `Cc1c(CN2CCN(C(=O)C(C)C)CC2)sc2c(N3CCOCC3)nc(-c3cnc(N)nc3)nc12`: the results for the Potency in experiment [1] and in experiment [2] were 93.5 nM (active) and 46.9 nM (active), respectively.

As for `COc1ccc(C=Cc2cc(OC)c(OC)c(OC)c2)cc1O`, the Potency result in experiment [1] was “inactive”. The Potency in experiment [2] is 1.9 nM (active).

As to `Cc1nc2cnc3ccc(C#Cc4cccnc4)cc3c2n1-c1ccc(C(C)(C)C#N)cc1`, the Potency in experiment [1] is 1870 nM (active); in experiment [2] it was 132 nM (active).

With `C[C@@]12O[C@@H](C[C@]1(O)CO)n1c3ccccc3c3c4c(c5c6ccccc6n2c5c31)CNC4=O`, the Potency in experiment [1] was 209 nM (active); in experiment [2] it was 29.6 nM (active).
